TLR4 MyD88 comp – inhibitors of TLR4-MyD88 association in cells, primary screen, cell-based, HeLa CL3-4, BLA complementation, FRET ratio | 200,000 tested, 0.18% active | inhibition, % at 8.4 µM | Toll-like receptor 4 (Homo sapiens) + Myeloid differentiation primary response protein … | HeLa CL3-4 TLR4/MyD88 BLA complementation | AID 861, 2007; in the data active means inhibition above about 25%;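 further: 0% = vehicle and 100% = reference inhibitor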
NPR2 activator – human GC-B receptor activators, primary screen, HEK293 GC-B cells, cGMP TR-FRET, EC30 CNP | 0% at EC30 CNP, 100% saturating CNP | activation, % at 10 µM | 370,000 tested, 0.11% active | AID 1920062, 2024;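 active means activation at 10 µM reaching about 35% in either raw or pattern-adjusted values, limit read from the data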
Target sequence (P20594 whole entry, looked up): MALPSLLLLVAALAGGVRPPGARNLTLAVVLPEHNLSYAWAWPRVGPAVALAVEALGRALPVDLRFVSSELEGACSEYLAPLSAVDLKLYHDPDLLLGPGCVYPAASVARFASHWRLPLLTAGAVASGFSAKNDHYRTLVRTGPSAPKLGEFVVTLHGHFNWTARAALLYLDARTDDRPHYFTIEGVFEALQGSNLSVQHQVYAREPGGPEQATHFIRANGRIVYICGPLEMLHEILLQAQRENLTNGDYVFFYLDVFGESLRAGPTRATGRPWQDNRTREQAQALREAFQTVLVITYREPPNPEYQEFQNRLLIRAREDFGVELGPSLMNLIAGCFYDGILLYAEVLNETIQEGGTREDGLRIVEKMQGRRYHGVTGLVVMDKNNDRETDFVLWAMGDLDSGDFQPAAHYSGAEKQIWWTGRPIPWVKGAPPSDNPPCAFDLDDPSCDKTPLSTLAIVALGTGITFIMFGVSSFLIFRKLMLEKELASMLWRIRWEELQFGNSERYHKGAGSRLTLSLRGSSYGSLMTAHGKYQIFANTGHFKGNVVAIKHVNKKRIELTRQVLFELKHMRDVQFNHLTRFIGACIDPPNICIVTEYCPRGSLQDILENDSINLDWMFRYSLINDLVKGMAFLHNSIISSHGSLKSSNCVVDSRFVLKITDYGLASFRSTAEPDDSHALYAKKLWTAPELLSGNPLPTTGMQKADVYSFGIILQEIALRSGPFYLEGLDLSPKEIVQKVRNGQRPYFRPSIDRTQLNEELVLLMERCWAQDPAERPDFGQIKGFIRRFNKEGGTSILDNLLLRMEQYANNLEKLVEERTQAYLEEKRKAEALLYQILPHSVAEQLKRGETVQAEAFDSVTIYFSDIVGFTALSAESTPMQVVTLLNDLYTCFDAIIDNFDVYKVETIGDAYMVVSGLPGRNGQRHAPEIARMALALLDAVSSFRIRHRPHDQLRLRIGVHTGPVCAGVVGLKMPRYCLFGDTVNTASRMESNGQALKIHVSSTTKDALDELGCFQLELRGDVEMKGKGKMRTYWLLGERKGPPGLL
Neddylation inh – inhibitors of cullin neddylation, primary screen, biochemical, TR-FRET, uHTS, NAE and Ubc12 | NEDD8-conjugating enzyme Ubc12 (Homo sapiens) + NEDD8-activating enzyme E1 regulatory … | inhibition, % at 25 µM | 360,000 tested, 0.58% active | AID 651699, 2012; in the data active means inhibition above about 36%
TLR9-MyD88 block – inhibitors of TLR9-MyD88 association in cells, primary screen, cell-based, CHO, BLA complementation, fluorescence; Toll-like receptor 9 (Homo sapiens) + Myeloid differentiation primary response protein …; CCF4 FRET ratio; inhibition, % at 4.98 µM; 340,000 tested, 0.21% active; AID 504734, 2011;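 active means inhibition above the mean over all tested compounds plus 3 SD, cut at about 21% in these data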;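 further: 0% = DMSO only wells and 100% = clavulanate BLA inhibitor control wells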
NPR1 activator – GC-A stimulated cGMP production enhancers – HEK293 GC-A cells, cGMP TR-FRET, EC30 ANP, primary screen | Atrial natriuretic peptide receptor 1 (Homo sapiens), P16066 | 0% at EC30 ANP, 100% saturating ANP | activation, % at 10 µM | 370,000 tested, 0.14% active | AID 1671463, 2021; in the data active means activation above about 40%
NOD2 RIPK2 PPI – NOD2-RIPK2 binding disruptors in cells, primary screen, fluorescence, CHO cells, BLA complementation. Receptor-interacting serine/threonine-protein kinase 2 (Homo sapiens), O43353. CCF4 ratio. inhibition, % at 4.98 µM. 360,000 tested, 0.38% active; in the data active means inhibition above about 21%;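 further: 0% = vehicle only and 100% = reference blocker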
* marks the source's active call; other numbers are inactive results; i = inactive; . = no result shown. A selection: hits, their analogues and other compounds. The true share with any hit is near 1.2%.

SMILES | TLR4 MyD88 comp | NPR2 activator | Neddylation inh | TLR9-MyD88 block | NPR1 activator | NOD2 RIPK2 PPI
C#CCOCCOCCOCCNc1nc(N2CCOCC2)nc(N2CCN(C(=O)CCCCCCCCCCNC(=O)[C@@H](CCSC)n3cc(CCO)nn3)CC2)n1 | . | 4.7 | -18.3 | 1.9 | -0.4 | -0.4
c1ccc2c(c1)ccc1nnc(-c3ccc4c(c3)OCO4)n12 | -6.7 | 11.6 | 46.1* | -6.6 | 6.2 | -14.2
COC(=O)c1nc(N)sc1-c1ccccc1 | 1.5 | 2.1 | 40.4* | -4.2 | 5.6 | -4.2
O=S(=O)(Nc1ccc(-c2nc3ccccc3o2)cc1)c1ccccc1 | -5.7 | -8.1 | 42.8* | 0.2 | 0.3 | 8.3
O=C(C(=O)N1CCN(c2ccccc2)CC1)c1ccccc1 | . | 3.4 | -1.4 | . | 0.7 | -9.4
Cc1ccc(-c2ccc(CCC(=O)O)n2CC(=O)O)cc1 | -1.8 | . | 42.0* | -3.1 | . | -5.1
COC(=O)c1ccc2nc(-c3ccc(C)cc3)c(Cc3cccc(F)c3)n2c1 | . | 45.7* | . | . | 32.1 | -5.7
CCOC(=O)N1CCN(C(=O)CSc2cc(C)nc3c(-c4ccccc4OC)c(C)nn23)CC1 | 7.6 | 1.2 | 7.9 | -8.6 | -3.1 | -7.2
O=C(Oc1cccc2c(O)cccc12)c1ccco1 | . | -4.2 | 14.6 | 10.7 | 2.0 | 0.8
C[C@H]1[C@@H](OC(=O)NCCc2c[nH]c3ccccc23)CC[C@@]23CCCN2C(=O)CCC[C@@H]13 | . | -3.0 | . | . | -0.4 | .
CCN=C1S/C(=C\c2ccc(Sc3ccc(Cl)cc3)o2)C(=O)N1CC | 3.5 | -6.5 | 39.2* | -7.4 | 7.4 | -1.1
CC(C)[C@@H](CO)N1Cc2nnn(Cc3ccccc3)c2-c2ccccc2S1(=O)=O | . | 9.1 | . | . | 2.6 | .
N#CCC[C@@H]1CC[C@]2(CCCN(C(=O)c3ccco3)C2)O1 | . | 3.7 | . | . | 3.0 | .
Cc1c(C(=O)NCC(c2ccco2)N(C)C)oc2c(Cl)cccc12 (configuration not stated) | . | 4.9 | 9.2 | -7.5 | -3.5 | 2.5
COc1ccc(OC)c(NC(=O)Nc2ccc(O)c3ccccc23)c1 | . | -18.1 | 40.4* | -6.8 | -22.5 | -5.1
CCC(=O)NNC(=S)NC(=O)c1ccc(C)cc1 | 6.6 | 4.8 | -0.3 | 5.6 | 4.7 | -11.4
COc1ccc(CNC(=S)Nc2cc(OC)ccc2OC)cc1 | -3.3 | 3.4 | 4.7 | 7.2 | 40.2* | -0.3
CC(C)Nc1nc(Cl)nc(N(C#N)CN2C(=O)c3ccccc3C2=O)n1 | 12.2 | 48.4* | -11.3 | 2.5 | 47.7* | 15.4
Cc1cc(C(=O)Cn2ncc(Cl)c(Cl)c2=O)c(C)n1CC(F)(F)F | 9.0 | 55.9* | -269.0 | 15.5 | 45.1* | 12.3
Cc1ccc(S(=O)(=O)Nc2nc3ccccc3nc2NCC2CCCO2)c(C)c1 (configuration not stated) | . | -3.8 | 47.3* | -4.3 | 2.4 | -13.8
Cc1c(C(N)=O)sc2nc(-c3ccccc3)cn12 | 5.2 | 74.0* | -4.0 | 2.3 | 3.9 | -0.2
CCN(CC)c1cc(C)c2cc(NC(=O)c3ccccc3F)ccc2n1 | . | 5.3 | 14.9 | 11.3 | 12.7 | 0.2
N#Cc1c2c(c(Nc3ccc(F)cc3)n3c1nc1ccccc13)CCCC2 | . | 12.1 | . | 3.9 | 44.0* | 5.3
CC(C)C[C@H]1COc2ccc(Cl)cc2S(=O)(=O)N1Cc1cn(Cc2ccc(C(F)(F)F)cc2)nn1 | . | 7.0 | . | . | 1.1 | .
COc1ccc(OC)c(CN2C(=O)CSCCC2(C)c2nnnn2C2CCCC2)c1 (configuration not stated) | . | 0.1 | . | . | -3.7 | .
SMILES | TLR4 MyD88 comp | NPR2 activator | Neddylation inh | TLR9-MyD88 block | NPR1 activator | NOD2 RIPK2 PPI
COC(=O)[C@@]12CCCCC3=C1N(CCC3)C(=O)[C@H]2CC(=O)NCc1cccc(C(F)(F)F)c1 | . | -3.9 | . | . | 0.4 | .
O=c1cc(-c2cccs2)oc2ccc(Cl)cc12 | 5.5 | -3.7 | -24.1 | -3.7 | 1.5 | -11.4
C[C@@H]1COc2cc(Br)ccc2S(=O)(=O)N1Cc1cn(CCC2OCCO2)nn1 | . | -1.9 | . | . | -0.1 | .
Cc1ccc2ncccc2c1 | . | -4.1 | -3.9 | -5.5 | -0.3 | 11.9
CCOc1ccc2oc(C(=O)NCC(c3ccco3)N(C)C)c(C)c2c1 (configuration not stated) | . | -1.6 | 47.3* | -9.1 | 0.0 | -5.6
Cc1c(N=C2N=C(NC(=O)c3ccc(F)cc3)c3ccccc32)c(=O)n(-c2ccccc2)n1C | -5.0 | -4.3 | -50.4 | 1.9 | 58.0* | -2.3
CC(NC(=O)Cn1ncc(Cl)c(Cl)c1=O)C12CC3CC(CC(C3)C1)C2 (configuration not stated) | 20.6 | . | -437.4 | 22.5* | . | 66.2*
Clc1cc(Cl)cc(CNC2CCC23CCCCC3)c1 (configuration not stated) | . | -7.4 | . | . | -0.1 | .
COC(=O)C1CN(CCc2ccccc2)CCS(=O)(=O)N1Cc1ccc(C(F)(F)F)cc1 (configuration not stated) | . | 0.2 | . | . | -2.0 | .
CN(C)C(CNC(=O)c1ccc2[nH]c(=O)c(=O)[nH]c2c1)c1ccco1 (configuration not stated) | . | 4.0 | 52.1* | -7.2 | 2.8 | 0.5
Cc1ccc(S(=O)(=O)Nc2c(NC3CCCCC3)c3ccccc3oc2=O)cc1C | . | 1.9 | 40.8* | -6.3 | -4.5 | -19.6
CCn1c(CSc2nc3ccccc3[nH]2)nc2cc(C(=O)O)ccc21 | 4.0 | 3.1 | 47.7* | 7.0 | -1.2 | -1.2
COc1cc(/C=N/n2nnnc2N)ccc1O | -3.7 | -1.3 | 18.5 | -7.2 | -2.4 | -13.2
Cc1ccc(-n2nnc3c(=O)oc4ccccc4c32)cc1 | -3.3 | 38.9* | -4.1 | 2.9 | -2.8 | -5.8
CCOC(=O)N1CCN(CCC(=O)c2ccc(Cl)cc2)CC1 | 18.1 | -13.7 | -1.5 | -7.6 | 64.8* | -6.1
Cc1ccc(-c2cc(C(=O)OCC(=O)NC3CC3)c3ccccc3n2)cc1 | . | -0.8 | 47.0* | 1.1 | -0.9 | 1.7
COc1ccc(-c2nc3ccccc3c(=O)n2CCCN2CCOCC2)cc1 | -4.5 | 0.6 | 6.0 | -11.6 | -3.1 | -1.0
CCOC(=O)N1CCN(CCC(=O)c2ccc(Br)cc2)CC1 | . | -11.4 | 0.9 | 8.0 | 53.1* | 5.7
CCc1ccc(C2=CC(c3cc(Br)ccc3F)n3ncnc3N2)cc1 (configuration not stated) | 17.0 | 2.2 | . | 29.4* | 10.7 | 38.5*
O=c1n(Cc2ccc(Cl)cc2)c2sc3c(c2c2ncnn12)CCCC3 | 2.5 | 48.7* | -1.3 | -1.3 | 34.4 | -4.7
CCC(=O)NC(=S)NNC(=O)c1ccc(O)cc1 | 13.7 | 85.1* | 4.1 | -2.7 | 0.7 | 1.0

Compound activity: PubChem, several laboratories
